# Screens: PubChem, The Scripps Research Institute Molecular Screening Center
# Shown are actives, neighbours in structure and some others; about 3.4% of the full set was active somewhere.
# MITF primary – inhibitors of human MITF. O75030. AlphaScreen MITF homodimerization, bead proximity signal. inhibition, % at 2.6 µM. 650,000 tested, 0.91% active. AID 1259374; in the data active = inhibition above about 50%
# Target sequence (O75030 whole entry, looked up): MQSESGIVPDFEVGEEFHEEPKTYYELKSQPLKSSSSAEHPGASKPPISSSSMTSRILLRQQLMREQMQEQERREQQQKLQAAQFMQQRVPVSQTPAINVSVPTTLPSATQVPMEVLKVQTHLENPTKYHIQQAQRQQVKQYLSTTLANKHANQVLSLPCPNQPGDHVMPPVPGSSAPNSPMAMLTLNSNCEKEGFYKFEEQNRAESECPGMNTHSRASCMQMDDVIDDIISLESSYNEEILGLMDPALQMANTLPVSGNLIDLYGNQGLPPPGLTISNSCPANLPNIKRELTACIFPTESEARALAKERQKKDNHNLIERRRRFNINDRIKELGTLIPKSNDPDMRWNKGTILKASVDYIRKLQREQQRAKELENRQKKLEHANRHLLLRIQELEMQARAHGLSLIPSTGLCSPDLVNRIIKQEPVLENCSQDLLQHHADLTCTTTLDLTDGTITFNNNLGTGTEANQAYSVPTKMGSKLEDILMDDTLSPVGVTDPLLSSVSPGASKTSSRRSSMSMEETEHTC
# TEAD-YAP block – TEAD-YAP interaction inhibition. 640,000 tested, 1.4% active. HEK-TIYL cells, TEAD-Gal4/YAP UAS-luciferase luminescence. AID 1259422. inhibition, % at 9.12 µM; in the data active = inhibition above about 32%
# GPR151 ag – activators of human GPR151. PathHunter beta-arrestin GPR151 cells, luminescence. activation, % at 11.2 µM. 650,000 tested, 1% active. AID 1508602; in the data active = activation above about 4.9%
# FBW7 act – activators of human E3 ligase FBW7; AlphaScreen FBW7–phospho-cyclin E peptide binding, activator screen; 650,000 tested, 0.13% active; normalized activity (activation), % at 26.1 µM; Q969H0; AID 1259310; in the data active = normalized activity above about 1.9%;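 note: purified mutant Fbw7 with reduced substrate affinity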
# Hits are given with their value; i = inactive.
SMILES,MITF primary,TEAD-YAP block,GPR151 ag,FBW7 act
c1ccc(-c2cnc(SCCN3CCOCC3)n2CC2CCCO2)cc1 (stereo not drawn),57.2,i,i,i
CCNC(=S)Nc1cc(C(=O)N2CCCC2)ccc1N1CCCC1,i,i,i,i
N#CC1=C(SCC(N)=O)NC2=C(C(=O)CCC2)C1c1cccc(Cl)c1Cl (stereo not drawn),i,i,i,i
Nc1nc(-c2ccccc2)cc(N2CCCC2)n1,i,44.6,i,i
COc1cccc(OC)c1C(=O)N1C[C@@H]2C[C@H]1C(=O)N2c1ccccc1Cl,i,33,i,i
O=C1N[C@@H](Cc2ccccc2)C(=O)N2CCN(C(=O)OCc3ccccc3)C[C@H]12,i,i,i,i
O=C(Nc1ccc(N2CCCN(C(=O)C3CC3)CC2)cc1)c1ccc(-n2cccc2)cc1,i,33,i,i
CC(=O)Nc1ccc(Nc2nc(N3CCc4ccccc4C3)nc3c2ncn3-c2ccsc2)cc1,i,40,i,i
CCC(C)(C(=O)NC1CCCC1)N(Cc1ccco1)C(=O)CNC(=O)c1ccccc1 (stereo not drawn),i,i,i,2.3
Cc1ccc2nc(-c3ccc(Br)c(N)c3)oc2c1,i,70.2,i,i
c1ccc2[nH]c(CNc3nc(-c4ccc(N5CCOCC5)nc4)nc4c3ncn4-c3ccsc3)nc2c1,i,82,i,23
COC(=O)NC(C)c1ccc(OC)cc1 (stereo not drawn),i,i,i,i
NC(=O)c1ccc(-c2nc(NCCc3ccc(O)cc3)c3ncn(-c4ccsc4)c3n2)cc1,i,43,i,i
CC(=O)/C(N=Nc1ccc([N+](=O)[O-])cc1)=C(/C)O,i,i,i,i
CCOCCOC(=O)c1[nH]c2c(c1C)C(=O)CC(c1cc(OC)ccc1OC)C2 (stereo not drawn),i,45.4,i,i
CC(C)[C@@H](Cn1nc(-c2ccc(F)c(F)c2)ccc1=O)NC(=O)CCn1cccn1,i,i,i,i
O=C(Nc1cccc(I)c1)c1cc([N+](=O)[O-])ccc1Cl,i,45,i,i
COc1ccc2[nH]c(=O)c(CN(Cc3cccnc3)C(=O)Nc3ccccc3)cc2c1,i,i,i,i
O=C(NCCCn1ccnc1)C1CC12CCN(C(=O)C1(c3ccccc3)CCCCC1)CC2 (stereo not drawn),i,38.0,i,i
COc1ccccc1Oc1ccc(C(N)=O)cc1[N+](=O)[O-],i,i,i,i
CCn1ccc2c(OCC(=O)c3ccccc3)cccc2c1=O,i,i,i,i
Cc1ccc(C)c(OCC(=O)N/N=C\c2cccn2C)c1,i,i,i,i
CCOC(=O)c1ccc(NC(=O)CC2S/C(=N/N=C3\CSC(=O)N3)NC2=O)cc1 (stereo not drawn),i,i,i,i
Nc1ncc(-c2ccccc2)nc1N1CCC(C(=O)O)CC1,i,i,i,i
O=C(c1ccccc1)N1CCN(c2ccc([N+](=O)[O-])c(NCCc3ccccc3)c2)CC1,i,i,i,i
SMILES,MITF primary,TEAD-YAP block,GPR151 ag,FBW7 act
COC(=O)c1ccc(C=Nc2ccc3c(c2)OCCO3)cc1,i,62,i,i
c1ccc(Nc2nc(NC3CC3)c3ncn(-c4ccsc4)c3n2)cc1,i,49,i,i
c1ccc(-n2cnc3c(NCCN4CCOCC4)nc(NCCN4CCOCC4)nc32)cc1,i,i,i,i
O=C(O)c1cc(S(=O)(=O)Nc2ccc(O)cc2)ccc1O,i,i,i,i
CCc1ccccc1NC(=O)c1sc2nc3c(cc2c1N)C(=O)CCC3,i,54,i,i
CCN(c1ccccc1)c1ncnc(N)c1[N+](=O)[O-],i,52.3,i,i
O=C(NCc1ccccc1)NC1(C(=O)N2CCN(c3ncccn3)CC2)CCCCC1,i,i,i,i
Nc1nc(Nc2ccc(N3CCOCC3)cc2)cc(Nc2nccc3ccccc23)n1,i,40,i,i
Cc1ccc(-n2c(SCC(=O)NCc3ccccc3)nc3n[nH]c(C)c3c2=N)cc1C,i,41.3,i,i
COc1ccc(C(=O)Nn2c(SCC(=O)c3ccccc3)nc3ccccc3c2=O)cc1,i,70,i,i
O=C1NC(=O)N(Cc2ccccc2)C(=O)/C1=C/c1ccc(Br)o1,58,i,i,i
Cc1ccc(CCC(=O)Nc2ncc(Cc3ccc(Cl)cc3)s2)o1,i,57,i,i
N#Cc1cc(Nc2ccccc2Cl)c([N+](=O)[O-])cc1C#N,i,74,i,i
O=C(/C=C/c1ccc2c(c1)OCCCO2)c1cc([N+](=O)[O-])ccc1O,i,79,i,i
NC(=O)c1ccccc1NC(=O)c1ccccc1S(=O)(=O)c1ccccc1[N+](=O)[O-],i,i,i,i
O=C(Nc1nnc(COc2ccccc2)s1)c1ccc(F)cc1,i,i,i,i
CCOC(=O)C1=C(CN2CCCC2)NC(=O)NC1c1cccs1 (stereo not drawn),i,i,i,i
COc1ccc(CC(=O)Nc2cc(-c3cnn(C)c3)ccn2)cc1,i,43,i,i
COc1cc(C2C(C#N)=C(N)N(c3ccc(C)cc3)C3=C2C(=O)CCC3)cc(OC)c1OC (stereo not drawn),i,61,i,i
O=C(Nc1nc(-c2ccccn2)cs1)c1cccc(Oc2ccccc2)c1,i,37.1,i,i
Oc1ccc(CCNc2nc(Nc3ccc(C(F)(F)F)cc3)nc3c2ncn3-c2ccsc2)cc1,i,i,i,i
CCOC(=O)c1ccc2c(c1)C1C=CCC1C(c1ccc(Cl)cc1)N2 (stereo not drawn),i,i,i,i
COC(=O)c1ccccc1NC(=O)NNC(=O)c1csc(C)c1-c1ccc(C)cc1,i,33,i,i
CNC(=O)c1cc(F)ccc1Nc1cc(Nc2ccc3c(c2)CC(=O)N3)ncc1C(F)(F)F,i,i,i,i
COc1cc(C(=O)Nc2cccc(C(=O)Nc3cccc4ccccc34)c2)cc(OC)c1OC,i,64,i,i
SMILES,MITF primary,TEAD-YAP block,GPR151 ag,FBW7 act
CC1(C)CC(=O)C=C(NCCCN2CCOCC2)C1,i,i,i,i
CC1=C(C(=O)OCCc2ccccc2)C(c2ccccc2F)C2=C(CCCC2=O)N1 (stereo not drawn),i,i,i,i
O=C(CCCCCn1c(=S)[nH]c2ccc(Br)cc2c1=O)N1CCN(c2ccccc2)CC1,i,i,i,i
CC1CN(C(=S)Nc2ccc(S(=O)(=O)Nc3ncccn3)cc2)CC(C)O1 (stereo not drawn),i,i,i,i
CCN(CC)c1ccc2cc(-c3nc(C)cs3)c(=O)oc2c1,i,94,i,3.4
Nc1cccc(-c2nc3cc4ccccc4cc3[nH]2)c1,i,50,i,i
COc1ccc(OCCn2cc(C(=S)N3CCOCC3)c3ccccc32)cc1,i,32,i,i
N#Cc1ccc(Oc2ccc(N3C(=O)C4C5C=CC(C5)C4C3=O)cc2)cc1C#N (stereo not drawn),i,40.4,i,i
CCOc1ccc(NCC(=O)N/N=C/c2cc(OC)ccc2O)cc1,i,i,i,i
COc1cc(OC)c(-n2c(C)cc(/C=C3/C(=N)N4OC(C)=CC4=NC3=O)c2C)cc1Cl,i,i,i,i
